Measurements published in PubChem BioAssay (Tox21).
Results filed as inconclusive are left out. Calls of active or inactive are those of the source. Unless noted, calls follow the shape of the dose curve; as a rule, active = well fitted curve in the direction sought with a large enough effect in the repeat runs; inconclusive = weak or mixed curves; inactive = no such curve, though single readings can be large; an effect the other way counts as inactive or inconclusive.

Key:
[1] = qHTS assay for small molecule agonists of the p53 signaling pathway (AID 651631; calls by dose curve; also: nearly all actives have a fitted effect of over 15% in size)
Procedure, shortened: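 Fluorescence intensity from cleaved LiveBLAzer B/G substrate (2 h, room temperature) served as the signal. Beforehand, HCT-116 reporter cells bearing p53 response elements were treated 16 h at 37 °C with DMSO-dissolved compounds.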

[2] = qHTS assay for small molecules that induce genotoxicity in human embryonic kidney cells expressing luciferase-tagged ATAD5 (AID 651632); also: nearly all actives have a fitted effect of over 15% in size
Procedure, shortened: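 Cells were seeded at 2,000 per well, dosed with compound, and incubated 16 hr at 37C in 5% CO2. Luciferase activity was then quantified after a 30 min room-temperature incubation with Amplite.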

[3] = qHTS assay for small molecule agonists of the p53 signaling pathway - cell viability (AID 651633; calls by dose curve;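 also: p53RE-bla HCT reporter cells with a stable beta-lactamase p53 reporter; series mostly up to about 83 µM; nearly all actives have a fitted effect of over 30% in size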)
Procedure, shortened: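 p53RE-bla cells were treated with compound for 16 hours at 37 C. Cytotoxicity was then measured as CellTiter-Glo luminescence after 30 min at room temperature.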

[4] = qHTS assay for small molecules that induce genotoxicity in human embryonic kidney cells expressing luciferase-tagged ATAD5 - cell viability (AID 651634; calls by dose curve; also: nearly all actives have a fitted effect of over 25% in size)
Procedure, shortened: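 Cells (HEK293T, luciferase-tagged ATAD5) are seeded at 2,000 per well, dosed with compound or DMSO vehicle, and incubated 15.5 hr at 37C and 5% CO2. CellTiter-Fluor is added for 30 min before fluorescence is measured.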

[5] = qHTS assay for small molecule disruptors of the mitochondrial membrane potential - cell viability (AID 720634; calls by dose curve;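 also: human HepG2 liver cancer cells; series mostly up to about 83 µM; nearly all actives have a fitted effect of over 20% in size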)
Procedure, shortened: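 Cytotoxicity was measured by ATP quantitation in HepG2 wells that had first been treated with compound for 1 hr and stained with m-MPI dye; CellTiter-Glo incubation was 30 min at room temperature.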

[6] = qHTS assay for small molecule disruptors of the mitochondrial membrane potential (AID 720635); also: potency is read from the fitted curve at half-maximal effect
Procedure, shortened: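 HepG2 cells exposed to compound 1 hr at 37C, then Mito-MPS dye 30 min. Ratio read of aggregate (540/590 nm) versus monomer (490/535 nm) fluorescence.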

[7] = qHTS assay to test for compound auto fluorescence at 590 nm (red) in HepG2 cells (AID 720674)
Procedure, shortened: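 Seeding: 2,000 HepG2 cells/well, MEM/10% FBS, overnight 37 C. Dosing: compound vs DMSO. Incubation: 1 hr, 37 C, 5% CO2. Read: fluorescence 540 ex/590 em, Rose Bengal sodium as red reference.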

[8] = qHTS assay to test for compound auto fluorescence at 535 nm (green) in HepG2 cells (AID 720675)
[9] = qHTS assay to test for compound auto fluorescence at 460 nm (blue) in HEK293 cells (AID 720678)
Procedure, shortened: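 Intrinsic compound fluorescence is recorded in live HEK293 cultures after overnight incubation at 37C, 5% CO2, using excitation 405 nm and emission 460 nm. Values are referenced to triamterene.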

[10] = qHTS assay to test for compound auto fluorescence at 590 nm (red) in HEK293 cells (AID 720679)
Procedure, shortened: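 Red autofluorescence, HEK293 cells: 2,000 cells/well; attach 4-5 hr 37C; add 23 nL cpd or DMSO; incubate o/n 37C 5% CO2; read Ex540/Em590; Rose Bengal sodium reference.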
% is scaled to controls: 0 for no effect and ±100 for the full control effect.

CN(C(=O)c1c(O)c2ccccc2n(C)c1=O)c1ccccc1
inactive: outcome [1] | Potency [2] | outcome [3] | Potency [4] | Potency [5] | Potency [6] | outcome [7] | outcome [8] | outcome [9] | outcome [10]

O=C1CCCCCCCCCCCN1
inactive: outcome [1] | Potency [2] | outcome [3] | Potency [4] | Potency [5] | Potency [6] | outcome [7] | outcome [8] | outcome [9] | outcome [10]

C=COCC1CCC(CO)CC1 (stereo not given)
inactive: outcome [1] | Potency [2] | outcome [3] | Potency [4] | Potency [5] | Potency [6] | outcome [7] | outcome [8] | outcome [9] | outcome [10]

c1ccc(CC2=NCCN2)cc1
inactive: outcome [1] | Potency [2] | outcome [3] | Potency [4] | Potency [5] | Potency [6] | outcome [7] | outcome [8] | outcome [9] | outcome [10]

CC1=CC(C)C(C=O)CC1 (stereo not given)
inactive: outcome [1] | Potency [2] | outcome [3] | Potency [4] | Potency [5] | Potency [6] | outcome [7] | outcome [8] | outcome [9] | outcome [10]

CC(=O)Nc1c(I)cc(I)c(C(=O)O)c1I
inactive: outcome [1] | Potency [2] | outcome [3] | Potency [4] | Potency [5] | Potency [6] | outcome [7] | outcome [8] | outcome [9] | outcome [10]

CC(C[N+](C)(C)C)OC(N)=O (stereo not given)
inactive: outcome [1] | Potency [2] | outcome [3] | Potency [4] | Potency [5] | Potency [6] | outcome [7] | outcome [8] | outcome [9] | outcome [10]

Cn1c(N)c(N=O)c(=O)n(C)c1=O
inactive: outcome [1] | Potency [2] | outcome [3] | Potency [4] | Potency [5] | Potency [6] | outcome [7] | outcome [8] | outcome [9] | outcome [10]

CCCCCCCCCCCCCC=O
inactive: activation [1] -3.36% [at 8.3 µM] | activation [2] 2.51% [at 8.08 µM] | activity change, negative = cytotoxicity [3] 18.4% [at 8.08 µM] | activity, negative = cytotoxicity [4] 13.3% [at 8.08 µM] | activity change, negative = cytotoxicity [5] 12.2% [at 8.08 µM] | ratio activity, negative = MMP loss [6] 25.8% [at 8.08 µM] | fluorescence, relative to Rose Bengal [7] 0.0167% [at 3.72 µM] | fluorescence, % of fluorescein control [8] 0.0875% [at 3.72 µM] | fluorescence, % of triamterene [9] -0.166% [at 3.72 µM] | fluorescence, % of fluorescent control [10] -0.804% [at 3.72 µM]

CCCc1cc(C(N)=S)ccn1
inactive: outcome [1] | Potency [2] | outcome [3] | Potency [4] | Potency [5] | Potency [6] | outcome [7] | outcome [8] | outcome [9] | outcome [10]

CC(C)NCC(O)c1ccc(NS(C)(=O)=O)cc1 (stereo not given)
inactive: outcome [1] | Potency [2] | outcome [3] | Potency [4] | Potency [5] | Potency [6] | outcome [7] | outcome [8] | outcome [9] | outcome [10]

CCCCCCOC(=O)CCCCC(=O)OCCCCCC
inactive: outcome [1] | Potency [2] | outcome [3] | Potency [4] | Potency [5] | Potency [6] | outcome [7] | outcome [8] | outcome [9] | outcome [10]

NS(=O)(=O)c1ccccc1Cl
inactive: outcome [1] | Potency [2] | outcome [3] | Potency [4] | Potency [5] | Potency [6] | outcome [7] | outcome [8] | outcome [9] | outcome [10]

CCOC(=O)c1cccc(N)c1
inactive: outcome [1] | Potency [2] | outcome [3] | Potency [4] | Potency [5] | Potency [6] | outcome [7] | outcome [8] | outcome [9] | outcome [10]

OCCOc1ccc(OCCO)cc1
active: Potency [6] 1.56 µM
inactive: outcome [1] | Potency [2] | outcome [3] | Potency [4] | Potency [5] | outcome [7] | outcome [8] | outcome [9] | outcome [10]

O=C[C@H](O)[C@@H](O)[C@H](O)[C@H](O)CO
inactive: outcome [1] | Potency [2] | outcome [3] | Potency [4] | Potency [5] | outcome [7] | outcome [8] | outcome [9] | outcome [10]

CCOC(=O)c1ccc(C)cc1
inactive: outcome [1] | Potency [2] | outcome [3] | Potency [4] | Potency [5] | Potency [6] | outcome [7] | outcome [8] | outcome [9] | outcome [10]

CC1(C)C(O)C(C)(C)C1O (stereo not given)
inactive: outcome [1] | Potency [2] | outcome [3] | Potency [4] | Potency [5] | outcome [7] | outcome [8] | outcome [9] | outcome [10]

N#Cc1ccc(C2CCCc3cncn32)cc1 (stereo not given)
inactive: outcome [1] | Potency [2] | outcome [3] | Potency [4] | Potency [5] | outcome [7] | outcome [8] | outcome [9] | outcome [10]

Nc1ccccc1S(=O)(=O)O
inactive: outcome [1] | Potency [2] | outcome [3] | Potency [4] | Potency [5] | outcome [7] | outcome [8] | outcome [9] | outcome [10]

FC(F)OC(Cl)C(F)(F)F (stereo not given)
inactive: outcome [1] | Potency [2] | outcome [3] | Potency [4] | Potency [5] | Potency [6] | outcome [7] | outcome [8] | outcome [9] | outcome [10]

CCCN(CCC)CCc1cccc2c1CC(=O)N2
inactive: outcome [1] | Potency [2] | outcome [3] | Potency [4] | Potency [5] | Potency [6] | outcome [7] | outcome [8] | outcome [9] | outcome [10]

Cc1cccc(C)c1NC(=O)C(C)N (stereo not given)
inactive: outcome [1] | Potency [2] | outcome [3] | Potency [4] | Potency [5] | Potency [6] | outcome [7] | outcome [8] | outcome [9] | outcome [10]

CCCCC/C=C\CCC=O
inactive: outcome [1] | Potency [2] | outcome [3] | Potency [4] | Potency [5] | outcome [7] | outcome [8] | outcome [9] | outcome [10]

Cn1cc(S(C)=O)c(=O)c2ccc(F)cc21 (stereo not given)
inactive: outcome [1] | Potency [2] | outcome [3] | Potency [4] | Potency [5] | Potency [6] | outcome [7] | outcome [8] | outcome [9] | outcome [10]
